# PubChem BioAssay AID2283221 (EPA ToxCast)
# Inconclusive results are not listed. Active and inactive are the calls of the source. The calls were made as follows: active = hit-call score of the fitted dose curve at least 0.9, where 1 is the maximum; inconclusive = response in the unintended direction; inactive = score below 0.9.
# Target: human Spleen Associated Tyrosine Kinase (Syk), SYK (gene 6850) (UniProt P43405)
# Assay: NVS_ENZ_hSyk: NovaScreen (NVS) Enzymatic Assay for human Spleen Associated Tyrosine Kinase (Syk)
# Experimental: NVS_ENZ_hSyk is a biochemical, single-readout assay that uses extracted gene-proteins in a cell-free assay. Measurements were taken 1 hour after chemical dosing in a 96-well plate.NVS_ENZ_hSyk is one of one assay component(s) measured or calculated from the NVS_ENZ_hSyk assay. It is designed to make measurements of enzyme activity, a form of enzyme reporter, as detected with fluorescence intensity signals by Fluorescence and electrophoretic mobility shift technology.Data from the assay component NVS_ENZ_hSyk was analyzed into 1 assay endpoint. This assay endpoint, NVS_ENZ_hSyk, was analyzed in the positive analysis fitting direction relative to DMSO as the negative control and baseline of activity. Using a type of enzyme reporter, loss-of-signal activity can be used to understand changes in the enzymatic activity as they relate to the gene SYK. Furthermore, this assay endpoint can be referred to as a primary readout, because this assay has produced […] where this one serves a enzymatic activity function. To generalize the intended target to other relatable targets, this assay endpoint is annotated to the kinase intended target family, where the subfamily is non-receptor tyrosine kinase.
# Binding assays used specific radioligands (tritiated, iodinated) with non-radioactive competitive displacement ligands in agonist or antagonist protocols (as indicated) and various reference compounds and inhibitors to titrate specific binding to receptors and transporters. Most enzyme assays (CYPs, kinases, phosphatases, proteases, HDACs) used recombinant protein and specific substrates (fluorescence mostly, some colorimetric and radioactive) and inhibitors, followed by a biochemical separation of substrate and product. All assays for the biochemical HTS were initially run in duplicate at a single concentration (10 uM for CYP450 assays and 25 uM for all others). Assay-chemical combinations meeting a pre-defined threshold (e.g., 30% inhibition and other criteria defined below) were then run in singleton concentration-response format with maximum concentration of 20 uM for CYPs and 50 uM for all others. Each assay was run with positive and negative controls, and concurrent controls on every plate. The follow-up (secondary) screen tested active chemical-pairs in concentration series, as well as a few additional assays not tested in the primary screen, some selected negative inactives, and several cases re-run in the concentration series for confirmatory purposes.
Compound,outcome,AC50
CCNc1nc(Cl)nc(NC(C)C)n1,inactive,–
CCOCN(C(=O)CCl)c1c(C)cccc1CC,inactive,–
CNc1cnn(-c2cccc(C(F)(F)F)c2)c(=O)c1Cl,inactive,–
S=C(S)NCCNC(=S)S.[Mn+2].[S-]C([S-])=NCCN=C([S-])[S-].[Zn+2],–,9.71 µM (active)
O=C(O)C1(C(=O)Nc2ccc(Cl)cc2Cl)CC1,–,15.4 µM (active)
COP(N)(=O)SC (configuration not stated),inactive,–
CC[C@H](C)[C@H]1O[C@]2(C=C[C@@H]1C)C[C@@H]1C[C@@H](C/C=C(\C)[C@@H](O[C@H]3C[C@H](OC)[C@@H](O[C@H]4C[C@H](OC)[C@@H](NC)[C@H](C)O4)[C@H](C)O3)[C@@H](C)/C=C/C=C3\CO[C@@H]4[C@H](O)C(C)=C[C@@H](C(=O)O1)[C@]34O)O2,inactive,–
